For 40 compounds, growth results are on record in PubChem BioAssay (NCI).

Several values for one entry are separate records, joined by “and”; a condition that tells them apart may be missing. Equal values may be shown once. The panel holds about 83,000 compounds, 20% with a hit somewhere; the sample as a whole holds those more often.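 Single-concentration screen, 48 h exposure, 96-well plates. Endpoint: percent growth. Below 10 = active.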 Activity calls are given as the source filed them.

This assay relates to A498 renal. The experiment in a line: NCI-60 one-dose screen, 48 h (100 = growth as untreated, 0 = no growth, -100 = all killed). Particulars: 10 µM unless noted. The procedure: Growth inhibition of the A498 human tumor cell line is measured as a screen for anti-cancer activity. Cells are grown in 96 well plates and exposed to the test compound for 48 hours. Compounds are tested at a single concentration, which is 10^-5 M for most compounds. The reported endpoint is percent growth (GI% or GIPRCNT), where numbers from 0 - 100% represent growth inhibition, and numbers from -100% - 0 represent cell death. For example, a value of 40 represents 60% growth inhibition. A value of 0 means no net growth occurred over the course of the experiment. A value of -40 indicates 40% of cells at the beginning of the experiment died by the end of the experiment. A value of -100 means all cells are dead at the end of the experiment.
NCI-60 Human Tumor Cell Lines Screen was performed using the standard one-dose NCI protocol, which is described in more detail at https://dtp.cancer.gov/discovery_development/nci-60/default.htm.
Compounds with GIPRCNT values below 10 were considered active. Activity score was based on GIPRCNT using the following formula: […]
Score is 0 for GIPRCNT values of 100 or above, 50 for GIPRCNT values of 0, and 100 for GIPRCNT values of -100.
For `COc1ccc(C(C#N)C(C)=O)cc1` (stereo not given), the growth was 96.8% (inactive).
For the compound `CC(=O)c1cccc(S(=O)(=O)F)c1`, the growth is 95.8% (inactive).
As for `N#Cc1ccc(Cl)cc1`, the figure is 134% (inactive); as for `C[C@]12CCC3[C@@H](C[C@@H]4SC(Nc5ccccc5)=N[C@@]45CC(=O)CC[C@]35C)[C@@H]1CCC2=O` (stereo not given in full), 63.7% (inactive).
As for `CCCn1cc2c3c(cccc31)[C@H]1C[C@@H](C)CN(C)[C@@H]1C2`, the growth was 71.3% (inactive).
As for `CCOP(=O)(OCC)C(=O)N(CC)CC`, the figure is 95.4% (inactive); as for `O=[N+]([O-])c1cc(Cl)c(Cl)c([N+](=O)[O-])c1Cl`, 108% (inactive).
Turning to `CN(C)c1ccc([N+](=O)[O-])c([N+](=O)[O-])c1`, the growth is 109% (inactive).
The same measure for `Cc1cc(NC(=O)NCCCOc2ccc(N3C(N)=NC(N)=NC3(C)C)cc2Cl)ccc1S(=O)(=O)F`: 94.6% (inactive).
Take `COc1cc2c(cc1OC)[C@@H]1C(=O)c3ccc4c(c3O[C@@H]1CO2)C[C@H](C(C)C)O4`: the growth was 86.8% (inactive).
As for `CC/C(Cc1ccccc1)=C(\c1ccc(OCCN2CCCC2)cc1)c1ccc(OC(=O)NCc2ccccc2)cc1`, the figure is 74.1% (inactive); as for `C[C@H](O)CCC(=O)c1ccoc1`, 103% (inactive); as for `CC1(C)S[C@H]2CC[C@H]3OC(=O)[C@@H]1N23`, 93.1% (inactive).
The same measure for `O=C(O)c1ccc(=O)[nH]c1`: 63.4% (inactive) and 107% (inactive); for `CN1CCc2cc3c(cc2C1O)OCO3` (stereo not given): 121% (inactive) and 98% (inactive); for `CO[C@@H]([CH2][Hg][O]C(=O)c1ccccc1)[C@@H]([CH2][Hg][O]C(=O)c1ccccc1)OC`: 117% (inactive).
The same measure for `O=[N+]([O-])c1cc(Br)c(O)c(Br)c1`: 70.1% (inactive); for `C[C@]12CC[C@H]3[C@@H](C[C@@H]4SC(Nc5ccccc5)=N[C@@]45C/C(=N/O)CC[C@]35C)[C@@H]1CCC2=O`: 96.3% (inactive).
Consider `Cc1nc2ccccc2c(=O)n1-c1ccccc1F`, for which the growth is 84.5% (inactive).
Turning to `O=[N+]([O-])c1ccc(CI)cc1`, the growth is 95.7% (inactive).
The same measure for `C[C@@H]1C/C=C\C(=O)O[C@H](/C=C/C#C/C=C/C(C)(C)[C@@H](O)c2cccc(O)c2Br)[C@@H](C)/C=C/[C@H](C)C[C@H](OC(N)=O)C1`: 41% (inactive).
As for `CC(C)c1cccc(C(C)C)c1O`, the growth was 112% (inactive) and 113% (inactive).
As for `Cc1cc[n+](CCc2ccccc2)cc1`, the figure is 83.9% (inactive) and 93.6% (inactive); as for `N#CC(C#N)=Cc1cccc(F)c1`, 102% (inactive); as for `N#CC(N)c1ccccc1` (stereo not given), 81.2% (inactive).
With `O=C(NC1=NCC[Se]1)c1ccccc1O`, the growth is 88.5% (inactive).
As for `O=S(OO)c1cc(Cl)c(O)c(Cl)c1` (stereo not given), the figure is 82.5% (inactive); as for `O=P(O)(Nc1ccccc1)Nc1ccccc1`, 89.3% (inactive); as for `Cc1cc(N(CCCl)CCCl)ccc1/C=N\NC(=O)c1cccnc1`, -85.4% (active) and -89.4% (active).
Regarding `O=[N+]([O-])c1ccc(OCc2ccc(S(=O)(=O)F)c(Cl)c2)c(Cl)c1`, the growth was 95.6% (inactive).
The same measure for `NC(=O)Oc1cc(OC(N)=O)cc(N(CCCl)CCCl)c1`: 77.6% (inactive).
Turning to `Cc1nnc([S-])o1.[Au+].c1ccc([PH+](c2ccccc2)c2ccccc2)cc1`, the growth is 90.5% (inactive).
Consider `O=C(O)C(F)F`, for which the growth is 84.4% (inactive).
The same measure for `O=c1[nH]c(=O)[nH]c(=O)[nH]1`: 129% (inactive); for `CC(=O)Cc1ccc2c(c1)OCO2`: 116% (inactive).
As for `O=C1NC(=O)C(=Cc2ccccc2)C(=O)N1`, the growth is 128% (inactive) and 94.2% (inactive).
As for `C[N+]1(CC#CC[N+]2(C)CCCC2)CCCC1`, the figure is 84.6% (inactive); as for `O=C1CN2CCC1CC2`, 72.2% (inactive).
For `CCCCn1c(=O)c(C(=O)NCc2ccccc2Cl)c(O)c2ccccc21`, the growth was 71.2% (inactive).
Consider `O=C(O)C(Br)CBr` (stereo not given), for which the growth is 107% (inactive).
